{
  "source": "PubChem BioAssay (Tox21)",
  "note": "Records with an inconclusive call do not appear. Activity calls are given as the source filed them. Calls come from the whole dose curve. % is set by controls: 0 for no effect and ±100 for the full control effect; potency is the fitted concentration of half-maximal effect.",
  "data": [
    {"molecular_target": "Thyrotropin receptor (Homo sapiens) (UniProt P16473)", "sequence (P16473 whole entry, looked up)": "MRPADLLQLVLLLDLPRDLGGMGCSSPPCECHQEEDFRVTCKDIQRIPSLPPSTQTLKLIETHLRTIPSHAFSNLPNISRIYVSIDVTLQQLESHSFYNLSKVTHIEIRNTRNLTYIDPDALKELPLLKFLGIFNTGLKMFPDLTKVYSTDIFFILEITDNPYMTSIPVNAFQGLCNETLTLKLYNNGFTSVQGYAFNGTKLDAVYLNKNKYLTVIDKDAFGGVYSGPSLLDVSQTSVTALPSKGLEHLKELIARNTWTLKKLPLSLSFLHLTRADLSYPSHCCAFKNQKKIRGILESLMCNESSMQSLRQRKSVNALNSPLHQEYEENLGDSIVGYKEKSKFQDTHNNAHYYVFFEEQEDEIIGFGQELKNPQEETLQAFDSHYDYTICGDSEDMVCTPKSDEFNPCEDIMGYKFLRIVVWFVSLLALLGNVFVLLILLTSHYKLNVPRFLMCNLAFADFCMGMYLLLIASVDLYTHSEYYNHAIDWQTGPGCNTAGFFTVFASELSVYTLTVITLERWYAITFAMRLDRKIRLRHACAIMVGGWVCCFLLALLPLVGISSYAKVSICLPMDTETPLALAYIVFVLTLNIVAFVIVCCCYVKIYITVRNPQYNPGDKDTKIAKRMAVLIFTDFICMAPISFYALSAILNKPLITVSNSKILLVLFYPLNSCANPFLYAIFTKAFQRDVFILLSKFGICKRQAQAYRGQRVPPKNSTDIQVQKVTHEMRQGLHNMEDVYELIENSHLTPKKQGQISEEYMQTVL", "assay": "qHTS assay to identify small molecule antagonists of the thyroid stimulating hormone receptor (TSHR) signaling pathway (AID 1259385); note: nearly all actives have a fitted effect of over 20% in size", "conditions": "TSHR-HEK293 cAMP HTRF, TSH-stimulated antagonist mode; series mostly up to 92.4 µM; activity change, negative = inhibition: at the top concentration", "how_it_was_run": "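TSHR-HEK293 cells were plated and held 18 h at 37C/5% CO2, then given compound plus Ro20-1724 and stimulated with TSH at 1.5 ng/mL final. After 30 min at room temperature, cAMP was detected with cAMP-d2/anti-cAMP-cryptate (1 h) by fluorescence.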", "values": [
      {"smiles": "NNC(=O)c1ccccc1", "activity change, negative = inhibition": "-0.803% (inactive)"},
      {"smiles": "ClCCN1CCOCC1", "activity change, negative = inhibition": "2.2% (inactive)"},
      {"smiles": "Cc1cc(C)cc(OP(=O)(Oc2cc(C)cc(C)c2)Oc2cc(C)cc(C)c2)c1", "activity change, negative = inhibition": "-12.3% (inactive)"},
      {"smiles": "O=C1NCN(c2ccccc2)C12CCN(CC1COc3ccccc3O1)CC2", "note": "(stereo not drawn)", "activity change, negative = inhibition": "-9.92% [at 42.5 µM] (inactive)"},
      {"smiles": "CCCN(CC)CC1COC2(CCC(C(C)(C)C)CC2)O1", "note": "(stereo not drawn)", "activity change, negative = inhibition": "1.7% (inactive)"},
      {"smiles": "C[C@]12CC[C@@H]3c4ccc(OC(=O)N(CCCl)CCCl)cc4CC[C@H]3[C@@H]1CC[C@@H]2O", "activity change, negative = inhibition": "-0.18% [at 42.5 µM] (inactive)"},
      {"smiles": "C=CC(=O)N(C)C", "activity change, negative = inhibition": "0.164% (inactive)"},
      {"smiles": "COc1cccc(C(=O)CCN[C@@H](C)[C@H](O)c2ccccc2)c1", "activity change, negative = inhibition": "0.364% [at 42.5 µM] (inactive)"},
      {"smiles": "CC1(C)[C@H](C(=O)O[C@H](C#N)c2cccc(Oc3ccccc3)c2)[C@@H]1/C=C(\\Cl)C(F)(F)F", "Potency": "inactive"},
      {"smiles": "CCC(C)c1cc([N+](=O)[O-])cc([N+](=O)[O-])c1OC(=O)C=C(C)C", "note": "(stereo not drawn)", "activity change, negative = inhibition": "-6.9% (inactive)"},
      {"smiles": "CC(C)CCCCCOC(=O)c1ccccc1C(=O)OCCCCCC(C)C", "activity change, negative = inhibition": "-2.95% (inactive)"},
      {"smiles": "Oc1ccc(C(c2ccc(O)cc2)(C(F)(F)F)C(F)(F)F)cc1", "Potency": "inactive"},
      {"smiles": "Brc1c(Br)c(Br)c(Oc2c(Br)c(Br)c(Br)c(Br)c2Br)c(Br)c1Br", "activity change, negative = inhibition": "0.486% [at 19 µM] (inactive)"},
      {"smiles": "OC(c1ccc(Cl)cc1)(c1ccc(Cl)cc1)C(Cl)(Cl)Cl", "Potency": "68.6 µM (active)"},
      {"smiles": "Clc1ccc(-c2ccccc2)cc1", "activity change, negative = inhibition": "-11.6% (inactive)"},
      {"smiles": "O=C(CCCN1CCC2(CC1)C(=O)NCN2c1ccccc1)c1ccc(F)cc1", "activity change, negative = inhibition": "-0.56% [at 42.5 µM] (inactive)"},
      {"smiles": "CCSC(C)CC1CC(=O)C(/C(CC)=N/OC/C=C/Cl)=C(O)C1", "note": "(stereo not drawn)", "activity change, negative = inhibition": "-0.436% [at 42.5 µM] (inactive)"},
      {"smiles": "CCc1cc(C)cc(CC)c1-c1c(OC(=O)C(C)(C)C)n2n(c1=O)CCOCC2", "activity change, negative = inhibition": "3.02% (inactive)"},
      {"smiles": "CCCCCCCCCCCCCN1CC(C)OC(C)C1", "note": "(stereo not drawn)", "activity change, negative = inhibition": "-0.0446% (inactive)"},
      {"smiles": "CCc1nn(C)c(C(=O)NCc2ccc(C(C)(C)C)cc2)c1Cl", "Potency": "61.1 µM (active)"},
      {"smiles": "ClC(Cl)=C(Cl)Cl", "activity change, negative = inhibition": "1.71% (inactive)"},
      {"smiles": "c1ccc(Nc2ccc3ccccc3c2)cc1", "activity change, negative = inhibition": "-1.82% (inactive)"},
      {"smiles": "CC(C)[C@H](C(=O)OC(C#N)c1cccc(Oc2ccccc2)c1)c1ccc(OC(F)F)cc1", "note": "(stereo partly drawn)", "activity change, negative = inhibition": "-0.508% (inactive)"}
    ]}
  ]
}
